# Bioassay records (PubChem BioAssay)
# PLK1 PBD block – blocks phosphopeptide binding to human PLK1 polo-box domain. P53350. AID 720504. 2.8% of 360,000 active. Potency, µM, for inactives: max response, negative = inhibition, most hits filed as inhibitors. Plk1 PBD binding of FITC phosphopeptide, fluorescence polarization; also: potency is read from the fitted curve at half-maximal effect; series mostly up to about 57 µM; nearly all actives have a fitted effect of over 65% in size
# USP1 inh – blocks the human USP1/UAF1 deubiquitinase complex. Potency, µM (top dose mostly 57.1 µM), for inactives: at the highest dose activity change, negative = inhibition, actives largely listed as inhibitors. O94782. recombinant USP1/UAF1, Ub-Rhodamine cleavage fluorescence. 0.23% of 390,000 active; also: potency is read from the fitted curve at half-maximal effect; nearly all actives have a fitted effect of over 60% in size
#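 USP1/UAF1 complex at 1 nM was preincubated with compound for 15 min at room temperature, then Ub-Rho substrate (150nM final) was added. Fluorescence (480/540 nm) was read kinetically, 6 reads every 60 seconds.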
# WRN inhibitor – WRN helicase (human) inhibition | Q14191 | WRN helicase unwinding, fluorescent forked duplex, kinetic | Potency, µM (series often up to 114 µM), without a hit: at the highest dose activity change, negative = inhibition, usual class: inhibitors | 0.46% of 360,000 active | AID 651768; also: potency is read from the fitted curve at half-maximal effect; nearly all actives have a fitted effect of over 55% in size
#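 Enzyme (20 nM final) and test compound sit together 15 min at room temperature before substrate addition. Substrate is a single-forked duplex oligonucleotide (100 nM) labelled with fluorophore and quencher, with 2 mM ATP; helicase unwinding raises red fluorescence, read kinetically.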
# PI5P4K alpha inh – PI5P4K alpha (human) kinase inhibition; PI5P4Kalpha enzyme, ADP-Glo luminescence, 60 min; stronger effect = lower value; AID 652105; max response, %; 1.2% of 330,000 active; active = max response of -50% or lower; inconclusive = between -30% and -50%; inactive = -30% or higher; also: value at the top dose of about 77 µM
#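 Luminescence from ADP-Glo served as readout of PI5P4Kalpha activity in a qHTS format. Reaction: enzyme, substrate, compound, ATP at 5 microM final, 60 min at RT.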
# USP2a inh – inhibitors of human ubiquitin-specific protease USP2a; O75604; USP2 core, Ub-CHOP2 coupled fluorogenic reporter, 485/531; Potency, µM (titrated, usually from 38.3 µM), inactives show at the top dose activity change, negative = inhibition, actives largely listed as inhibitors; 0.01% of 330,000 active; AID 463254;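 also: potency is read from the fitted curve at half-maximal effect; plate controls were DMSO wells for no effect and full inhibition by NEM control for full effect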
#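 Deubiquitinase activity read as fluorescence (485/531 nm) after Ub-CHOP2 cleavage activates the enterokinase reporter on its substrate; USP2 core 10nM, Ub-CHOP2 and substrate 25nM each, 30min compound preincubation then 60min RT; data normalized to NEM, curves fitted.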
# * hit, by the source's call; ? = inconclusive; nt = not tested or not shown; [ ] = another dose, or the depositor's remark. A selection: hits, their analogues and other compounds. The true share with any hit is near 3.3%. Unless noted, calls follow the shape of the dose curve; as a rule, active = well fitted curve in the direction sought with a large enough effect; inconclusive = small, poorly fitted or top-dose-only effect, or another doubt; inactive = no such curve, though single readings can be large; an effect the other way counts as inactive or inconclusive. Unless noted, % is scaled to controls: 0 for no effect and ±100 for the full control effect.
SMILES,PLK1 PBD block,USP1 inh,WRN inhibitor,PI5P4K alpha inh,USP2a inh
Cc1cc(C)c(OCCCCn2cnc3ccccc3c2=O)c(C)c1,0.4%,-14.9%,-7.1%,nt,-0.9%
CC1CCCC(NS(=O)(=O)c2cc3c(cc2Cl)NC(=O)CO3)C1C (stereo not given),-0.8%,-18.0%,-3.1%,-11.4,1.5%
CC1(C)CC(c2nc(-c3ccc(Br)cc3)cs2)CCS1 (stereo not given),3.77µM*,-25.1%,-2.6%,-23.7,5.2%
CCOC(=O)C(=O)Nc1nnc(CCc2ccccc2)s1,-2.8%,-11.2%,2.1%,-65.8*,0.8%
N#Cc1c(/N=C/C=C/c2ccccc2)sc2c1CCCC2,9.47µM*,-11.5%,-1.5%,nt,-2.1%
Cc1csc(NC(=O)CN(C)S(=O)(=O)c2cccc3cccnc23)n1,-15.5%,1.9%,0.2%,-3.6,-1.9%
Cc1ccc(Cl)cc1N1CCN(C(=O)c2cccn2-c2nnc(N3CCCC3)s2)CC1,nt,-10.3%,nt,nt,nt
CCOc1ccc(CNc2nc3nc(C)c(Cc4ccccc4)c(=O)n3[nH]2)cc1,nt,-4.0%,nt,nt,nt
CCC(=O)OC1(C)C(=O)C=C2C=C(c3ccsc3)OC=C2C1=O (stereo not given),26.7µM*,?,?,-72.7*,6.5%
O=S(=O)(O)c1ccc(SCc2ccccc2)nc1,21.2µM*,-13.6%,-16.0%,-22.3,nt
Cc1cccc(C)c1OCCCn1c(CCNC(=O)C2CCCCC2)nc2ccccc21,nt,2.5%,nt,nt,nt
Cc1ccc(NS(=O)(=O)c2cc(N)ccc2Cl)c(C)c1,23.8µM*,?,0.4%,-0.9,-0.8%
CCCN(CCC)C(=O)Cn1c(=O)n(Cc2ccc(C(=O)NCCc3ccc(Cl)cc3)cc2)c(=O)c2ccccc21,nt,-13.2%,nt,nt,nt
O=C(NCC(c1cccnc1)N1CCc2ccccc21)c1ccc(F)cc1 (stereo not given),nt,-12.3%,nt,nt,nt
Cc1ccc(-n2nc(C)c3c(C(=O)NCCc4ccc(S(N)(=O)=O)cc4)cc(C)nc32)cc1,nt,-22.8%,nt,nt,nt
O=C1C(Cc2ccccc2)Nc2ncnc(N3CCc4ccccc4C3)c2N1Cc1ccccc1 (stereo not given),42.3µM*,?,9.2%,-24.2,-1.2%
COC(=O)c1cc(OC)c(OC)cc1NC(=O)CCCCCN1C(=O)CCC1=O,29.9µM*,-8.0%,6.1%,3.3,0.1%
COc1ccc(CCNC(=O)CSCc2ccc([N+](=O)[O-])cc2)cc1OC,9.47µM*,-7.8%,-16.6%,-29.5,2.0%
O=C(CN1C(=O)COc2ccc(Cl)cc21)Nc1ccc(F)cc1,nt,-10.4%,nt,nt,nt
Cc1ccc(/C=C/C(=O)Nc2nnc(SCc3ccc(C#N)cc3)s2)o1,-19.3%,-10.8%,?,-72.1*,0.3%
Cc1ccc(-c2cc(NC(=O)COc3c(C)cc(C)cc3C)on2)cc1,nt,-12.1%,nt,nt,nt
O=[N+]([O-])c1ccc(C[n+]2cccc3ccc4cccnc4c32)cc1,9.47µM*,-17.8%,-7.5%,-58.3*,-4.8%
Cc1ccc(C=C(C#N)C(=O)c2ccccc2)cc1,1.89µM*,nt,1.7%[57.1 µM],-6.6,nt
CCN(CC)S(=O)(=O)c1cc(NC(=O)CN2C(=O)NC(C)(c3ccccc3)C2=O)ccc1C (stereo not given),-1.4%,-25.7%,-4.3%,0.1,3.5%
COc1ccc(N2CC(NC(=O)/C=C\c3ccccc3)CC2=O)cc1 (stereo not given),nt,-7.0%,nt,nt,nt
SMILES,PLK1 PBD block,USP1 inh,WRN inhibitor,PI5P4K alpha inh,USP2a inh
Cc1[nH]c2ccccc2c1C(=O)CSc1ccc(Cl)cc1,11.9µM*,-20.7%,-18.7%,4.9,5.9%
Cc1ccc(Cl)cc1N1CCN(CCCNc2ncnc3onc(-c4ccc(F)cc4)c23)CC1,nt,-18.9%,nt,nt,nt
Oc1cc2ccccc2cc1-c1n[nH]c(=S)o1,11.9µM*,-17.7%,-25.4%,-73.3*,-7.5%
O=C(O)c1cc(Cl)c2c(c1)[C@@H]1C=CC[C@@H]1[C@H](c1ccc(S(=O)(=O)N3CCOCC3)cc1)N2,26.7µM*,-16.1%,28.2µM*,-53.0*,3.1%
CCC(=O)C1=C(c2cccc(OC)c2)N(C(=O)CC)n2c(nnc2C2CCCCC2)S1,nt,-11.1%,nt,nt,nt
CC1=C(C(N)=O)C(c2cccs2)NC(=O)N1 (stereo not given),3.3%,-15.2%,1.4%,6.6,6.3%
CCC(=O)Nc1cccc(C2=NOC3(C2)C[C@@H](C(N)=O)N(C(=O)COc2ccc(Cl)cc2)C3)c1 (stereo not given in full),1.1%,-25.2%,0.5%,-0.4,0.0%
